# Assay results published in PubChem BioAssay (NCATS).
# Results filed as inconclusive are left out. Unmarked numbers belong to inactive results. Activity calls are given as the source filed them. The call rests on the fitted dose curve; in most records, active means well fitted inhibition curve with a large enough effect; inconclusive means small, poorly fitted or top-dose-only effect; inactive means flat fitted curve, though single readings scatter.
# What was measured:
# Test in all cases: Cytotoxic Profiling of Annotated Libraries Using Quantitative High-Throughput Screening (AID 1296008); further: nearly all actives have a fitted effect of over 60% in size
# Conditions in all cases: Five cell lines viability, CellTiter-Glo ATP luminescence, 48-72 h; max response: active compounds read low
# HaCat = system: HaCat
# In short: (§1)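 Compounds were pin-transferred onto cells and incubated 48 or 72 hr at 37 degree Celsius, 95% humidity. CellTiter-Glo was added, plates sat 10 min at room temperature, then ATP-coupled luminescence was imaged as the viability read-out.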
# KB-3-1 = system: KB-3-1
# In short: as §1
# NIH3T3 = system: NIH3T3
# In short: as §1
# On the % scale 0 is the no-effect control and ±100 the full control effect; potency means the concentration at half of the fitted maximal effect.
smiles,measurement,setting,value
NC(=O)c1nc(Nc2ccccc2)sc1NC(=O)C1CCCCC1,max response,HaCat,-27.5%
same,outcome,KB-3-1,inactive
same,max response,NIH3T3,-18.8%
O=C([C@@H]1CCCN(c2ccc3[nH]c(C4(n5cc(Cl)cn5)CC4)nc3n2)C1)N1CCCC1,max response,HaCat,-7.93%
same,max response,KB-3-1,-11.1%
same,max response,NIH3T3,-6.68%
C/C=C(\C)C(=O)O[C@H]1C[C@](C)(O)[C@H]2CC=C(C)[C@H]2[C@@H]2OC(=O)[C@H](C)[C@H]21,max response,HaCat,2.74%
same,max response,KB-3-1,-0.753%
same,max response,NIH3T3,0.0048%
COc1ccc2[nH]c(=O)c3c(c2c1)OC(C)(C)C=C3,max response,HaCat,-2%
same,outcome,KB-3-1,inactive
CC(=O)Nc1cccc(-c2csc(Nc3cc(C)ccn3)n2)c1,max response,HaCat,-25.9%
same,max response,KB-3-1,-18.5%
same,max response,NIH3T3,-21%
O=c1[nH]c2ccc(C#CCN3CCC(Cc4ccccc4)CC3)cc2[nH]1,max response,HaCat,0.764%
same,max response,KB-3-1,-17.6%
COc1cc2ncnc(Nc3ccc(O)c(Br)c3)c2cc1OC,Potency,HaCat,3.66 µM (active)
same,max response,KB-3-1,0.483%
same,Potency,NIH3T3,11.6 µM (active)
Cn1c(=O)c(F)c(Nc2ccc(I)cc2F)c2c(=O)n(CC(O)CO)cnc21 (stereo not given),Potency,HaCat,6.51 µM (active)
same,max response,KB-3-1,-14.5%
same,Potency,NIH3T3,1.3 µM (active)
C=C1[C@H]2CC[C@H](C(=O)O)[C@@]23CC[C@H](C3)C1(C)C,max response,HaCat,-74.2%
same,outcome,KB-3-1,inactive
same,outcome,NIH3T3,inactive
COc1ccc([C@H]2OC[C@H]3O[C@@H](O[C@H]4[C@@H]2NC[C@@H]4O)[C@H](O)[C@H]3O)cc1,Potency,HaCat,2.55 µM (active)
same,Potency,KB-3-1,904 nM (active)
same,Potency,NIH3T3,1.14 µM (active)
Cc1cn2cc(C(=O)N(C)CCO)cc(NC3CCOc4cccc(C)c43)c2n1 (stereo not given),max response,HaCat,-18.4%
same,outcome,KB-3-1,inactive
NS(=O)(=O)Nc1ncnc(OCCOc2ncc(Br)cn2)c1-c1ccc(Br)cc1,max response,HaCat,-23.8%
same,max response,KB-3-1,6.63%
same,max response,NIH3T3,-5.35%
COC1CCN(C(=O)c2cc(Cc3n[nH]c(=O)c4ccccc34)ccc2F)CC1,max response,HaCat,1.07%
same,max response,KB-3-1,-17.5%
same,max response,NIH3T3,-21.2%
C=C1/C(=C/C=C2\CCC[C@]3(C)[C@@H]([C@@H](C)OCCC(O)(CC)CC)CC[C@@H]23)C[C@@H](O)C[C@@H]1O,max response,HaCat,-5.69%
same,max response,KB-3-1,-12.7%
same,max response,NIH3T3,-34.7%
CN(C)CCn1cc(-c2ccc(F)cc2)c(-n2cccc2)n1,max response,HaCat,4.28%
same,max response,KB-3-1,-2.07%
same,max response,NIH3T3,-6.89%
O=C(NCCCCCCCCNC(=O)C(Cl)Cl)C(Cl)Cl,max response,HaCat,-4.24%
same,max response,KB-3-1,-9.66%
same,max response,NIH3T3,-14.9%
CCOC(=O)C1(CCOc2ccccc2)CCN(Cc2ccc(O)c(Cl)c2)CC1,max response,HaCat,0.37%
same,max response,KB-3-1,-15.3%
same,max response,NIH3T3,-16.4%
C=C1/C(=C/C=C2\CCC[C@]3(C)[C@@H]([C@H](C)CC[C@@H](O)C(C)(C)O)CC[C@@H]23)C[C@@H](O)C[C@@H]1O,max response,HaCat,-0.344%
same,max response,KB-3-1,-22.3%
same,Potency,NIH3T3,0.0146 µM (active)
NC(N)=N/N=C/c1ccccc1Cl,max response,HaCat,-18.8%
same,max response,KB-3-1,-14.8%
same,max response,NIH3T3,-25.1%
CCOc1ccc(-n2c(C(C)N(Cc3cccnc3)C(=O)Cc3ccc(F)c(C(F)(F)F)c3)nc3ncccc3c2=O)cc1 (stereo not given),max response,HaCat,-10.9%
same,outcome,KB-3-1,inactive
same,max response,NIH3T3,2.59%
C/C=C(/C)C(=O)OC1CC(C)(C)CC2C3=CCC4C5(C)CCC(O[C@@H]6O[C@H](C(=O)O)[C@@H](O)[C@H](O)[C@H]6O[C@@H]6O[C@H](CO)[C@H](O)[C@H](O[C@@H]7OC[C@H](O)[C@H](O)[C@H]7O[C@@H]7O[C@H](CO)[C@@H](O)[C@H](O)[C@H]7O)[C@H]6O)C(C)(C)C5CCC4(C)C3(C)C(O)C(O)C12CO (stereo not given in full),max response,HaCat,-10.3%
same,max response,KB-3-1,-3.03%
COc1c(C(O)CC(C)C)ccc2c1C(=O)OCc1cc(C)cc(O)c1O2 (stereo not given),max response,HaCat,0.403%
same,max response,KB-3-1,-22.7%
same,max response,NIH3T3,-2.04%
CN1CCN(C(=O)CN[C@@H]2C[C@H]2c2ccc(OCc3ccccc3)cc2)CC1,max response,HaCat,-3.34%
same,max response,KB-3-1,-22.7%
same,max response,NIH3T3,-9.45%
Nc1nc(OCc2cc(Br)cs2)c2[nH]cnc2n1,max response,HaCat,-1.07%
same,outcome,KB-3-1,inactive
same,max response,NIH3T3,2.13%
C/C=C(\C)C(=O)O[C@H]1C=CC(=O)O[C@H]1/C=C/[C@@H](O)[C@H](C)O,max response,HaCat,-16.7%
same,max response,KB-3-1,-19.4%
Cc1cc2sc(NC(=O)Cc3ccccc3)nc2cc1Cl,max response,HaCat,-26.8%
same,max response,KB-3-1,3.53%
same,max response,NIH3T3,0.0198%
CC(C)CCNC(=O)[C@H](CC(C)C)NC(=O)[C@H]1O[C@@H]1C(=O)O,max response,HaCat,-18.1%
same,max response,KB-3-1,2.67%
C[C@H]1CC[C@@]2(OC1)O[C@H]1CC3[C@@H]4CC[C@@H]5C[C@@H](O[C@@H]6O[C@H](CO)[C@@H](O[C@@H]7O[C@@H](C)[C@H](O)[C@@H](O)[C@H]7O)[C@H](O)[C@H]6O[C@@H]6O[C@H](CO)[C@@H](O)[C@H](O)[C@H]6O)CC[C@]5(C)C4CC[C@]3(C)[C@H]1[C@@H]2C (stereo not given in full),max response,HaCat,-24.5%
same,max response,KB-3-1,0.898%
Cn1ncnc1[C@H]1c2n[nH]c(=O)c3cc(F)cc(c23)N[C@@H]1c1ccc(F)cc1,Potency,HaCat,3.17 µM (active)
same,max response,KB-3-1,-8.81%
COc1cc(N2CCOCC2)ccc1NC(=O)c1csc(-c2cccnc2)n1,max response,HaCat,-49.6%
same,max response,KB-3-1,1.64%
same,Potency,NIH3T3,10.3 µM (active)
O=c1cc(N2CCN(c3cccc(C(F)(F)F)c3)CC2)[nH]c(=O)n1C1CCCCC1,max response,HaCat,-21.7%
same,outcome,KB-3-1,inactive
same,max response,NIH3T3,-29.2%
